Assay outcomes (PubChem)
Gal4-VP16 FLuc: Gal4-VP16 reporter inhibition counter-screen; AID 2546; Potency, µM (top dose mostly 53.6 µM), for inactives: at the highest dose activity, negative = inhibition, usual class: inhibitors; Drosophila S2 Gal4-VP16 UAS-luciferase, luminescence, 20 h; 3.5% of 310,000 active;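 note: Gal4-VP16 expression switched on by copper sulfate through the metallothionein promoter; potency is the fitted concentration of half-maximal effect; nearly all actives have a fitted effect of over 50% in size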
B2AR arrestin: agonists driving beta-arrestin recruitment to human beta2-adrenergic receptor. P07550. beta-arrestin recruitment to beta2AR, cell-based reporter. Potency, µM (top dose mostly 46.1 µM), for inactives: at the top dose activation, hits mostly activators. 0.02% of 330,000 active;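 note: potency is the fitted concentration of half-maximal effect; 0% = DMSO controls and full agonism = EC100 isoproterenol or metaproterenol; nearly all actives have a fitted effect of over 65% in size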
Target sequence (P07550 whole entry, looked up): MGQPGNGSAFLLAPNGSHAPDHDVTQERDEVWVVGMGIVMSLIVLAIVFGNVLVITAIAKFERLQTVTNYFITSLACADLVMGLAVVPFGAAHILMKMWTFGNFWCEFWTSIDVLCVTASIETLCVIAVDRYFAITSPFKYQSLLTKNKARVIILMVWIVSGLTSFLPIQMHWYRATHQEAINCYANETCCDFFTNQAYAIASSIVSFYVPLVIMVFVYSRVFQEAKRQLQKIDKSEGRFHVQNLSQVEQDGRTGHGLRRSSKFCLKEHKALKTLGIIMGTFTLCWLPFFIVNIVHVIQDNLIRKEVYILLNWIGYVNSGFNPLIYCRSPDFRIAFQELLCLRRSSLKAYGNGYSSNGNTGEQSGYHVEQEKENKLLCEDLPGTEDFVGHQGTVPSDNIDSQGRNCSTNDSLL
ELG1 DNA repair: inhibitors of ELG1-dependent DNA repair in HEK293T cells; HEK293T ELG1-luciferase reporter, luminescence, 16 h; DNA damage induced by 5-fluorouridine; AID 504467; Potency, µM (doses to about 46.1 µM), without a hit: top-dose activity change, negative = inhibition, usual class: inhibitors; 2.3% of 330,000 active; note: potency is the fitted concentration of half-maximal effect; nearly all actives have a fitted effect of over 55% in size
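HEK293T cells expressing luciferase-tagged ELG1 (2,000/well) received 5-Fluorouridine plus compound or DMSO for 16 hr at 37 °C. Luciferase was read by ONE-Glo luminescence after 30 min at room temperature.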
RORgamma inh: blocks mouse ROR gamma transcriptional activity; Drosophila S2 Gal4-RORgamma UAS-luciferase reporter, 20 h; P51450; Potency, µM (highest dose often 53.6 µM), for inactives: at the top dose activity change, negative = inhibition, usual class: inhibitors; 5.4% of 310,000 active; note: potency is the fitted concentration of half-maximal effect; nearly all actives have a fitted effect of over 60% in size
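Stable Schneider cell line, Gal4 DNA-binding domain fused to ROR gamma, UAS-luciferase. Cmpd 1 hr RT → CuSO4 700 uM final → 20 hr RT → luciferase reagent 10 min → luminescence.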
TSHR antag: antagonists of human thyroid stimulating hormone receptor. AID 504810. activity change, negative = inhibition, % at 11.5 µM. TSHR-expressing cells, TSH-stimulated cAMP HTRF, 2 h; active compounds read low. P16473. 0.2% of 330,000 active;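 active = activity change below a set negative limit, meaning inhibition stronger than a set level, cut at about -70% in these data; inconclusive = activity change between two set negative limits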
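Competitive HTRF cAMP read-out (cryptate anti-cAMP antibody, cAMP-d2; 30 min, room temperature) in freshly harvested TSHR cells. Compounds added before TSH at EC80 (4nM final), followed by 2 hours' incubation at 37 deg C.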
* marks the source's active call; other numbers are inactive results; u = inconclusive; x = no result shown; [ ] = another dose, or the depositor's remark. Sampled rows, rich in hits. Any-hit rate of the full collection: about 7.5%. Unless noted, calls come from the whole dose curve; as a rule, active = well fitted curve in the direction sought with a large enough effect; inconclusive = small, poorly fitted or top-dose-only effect, or another doubt; inactive = no such curve, though single readings can be large; an effect the other way counts as inactive or inconclusive. Unless noted, % is set by controls: 0 for no effect and ±100 for the full control effect.

SMILES	Gal4-VP16 FLuc	B2AR arrestin	ELG1 DNA repair	RORgamma inh	TSHR antag
COc1cccc(C2CC3(CC(C)(C)NC(=S)N3)Oc3cc(O)ccc32)c1 (centres undefined)	-1%	u	u	-38%	42
O=[N+]([O-])c1ccc(-c2nc(C(Cl)Cl)c3ccccc3n2)cc1	-22%	0%	5.2µM*	-40%	-3
CC(C)(CO)[C@@H](O)C(=O)NCCC(=O)NCCSSCCNC(=O)CCNC(=O)[C@H](O)C(C)(C)CO	-2%	x	x	7%	x
C=CCO/N=C(/C)c1ccc(Oc2cnccn2)cc1	-5%	0%	24%	34%	-3
N#Cc1ccccc1COC(=O)c1cccc(S(=O)(=O)N2CCCC2)c1	x	-1%	-26%	x	-19
C=CCC(C)(Nc1ccccc1)C(=O)OCC (centres undefined)	5%	x	x	-3%	x
Nc1ccc[n+](CC(=O)c2ccccc2)c1	-2%	-1%	-31%	-9%	6
CN(Cc1ccc(-n2cccn2)cc1)C(=O)c1cnn2c1NC(c1ccco1)CC2C(F)(F)F (centres undefined)	-15%	1%	10µM*	-10%	0
COc1ccc(OC)c(C2C(C(=O)c3ccccc3)=C(C)Nc3nc4ccccc4n32)c1 (centres undefined)	-11%	0%	26%	7.1µM*	-4
CCS(=O)(=O)c1ncc(Cl)c(C(=O)Nc2ccccc2OC)n1	1.4µM*	-1%	-7%	u	-14
Fc1ccccc1C1c2cccn2CCN1C(=S)Nc1cccc(Br)c1 (centres undefined)	u	0%	u	13µM*	-1
Cc1nc2cc(NC(=O)CCS(=O)(=O)c3ccccc3)ccc2s1	u	0%	u	16µM*	-5
CCOC(=O)c1ccc(NC(=S)Nc2ccc(Cl)cn2)cc1	8.9µM*	0%	1%	2.2µM*	-1
COc1ccc([C@]23Cc4cc(C#N)ccc4C(O2)c2c(c4ccc(OC)cc4oc2=O)O3)cc1	-8%[10 µM]	-1%[9.22 µM]	x	-6%[10 µM]	x
Cc1ccccc1CNC(=O)c1ccccc1N(C)S(=O)(=O)c1ccccc1	-10%	3%	-21%	6%[1.91 µM]	-10
CCNC(=S)Nc1cc(-c2ccc(Cl)cc2)[nH]n1	11µM*	0%	2%	6.3µM*	-7
COc1ccc(C)c2sc(N(CCN(C)C)C(=O)/C=C/c3cccs3)nc12	u	1%	u	-44%	-4
CC(C)=CCC[C@](C)(O)C1CC=C(C)CC1 (some centres undefined)	1%	x	x	5%	x
CN(C)c1ccc(-c2nnc(-c3ccccc3F)o2)cc1	u	-1%	u	11µM*	-4
O=C(CCN1C(=O)c2cccc3cccc(c23)C1=O)NCc1ccco1	-7%	0%	-18%	2%	3
CC1CCc2c(sc(Nc3nc4c(F)cccc4s3)c2C(N)=O)C1 (centres undefined)	5µM*	-1%	u	5.6µM*	20
O=[N+]([O-])c1cccc(S(=O)(=O)NCc2ccncc2)c1	10µM*	0%	u	23%	-15
CCOc1ccc(C(=O)C2CCN(CC(=O)Nc3ccccc3N3CCOCC3)CC2)cc1	u	0%	21µM*	4%	-21
CCC(C)c1ccc(NC(=S)Nc2ccc(OC)c(OC)c2)cc1 (centres undefined)	3%	0%	-16%	u	3
COc1ccc(C(=O)NCc2cccnc2)cc1Br	-3%	0%	36%	0%	29
SMILES	Gal4-VP16 FLuc	B2AR arrestin	ELG1 DNA repair	RORgamma inh	TSHR antag
O=C(Nc1ncc(Cc2cccc(Cl)c2)s1)c1ccc([N+](=O)[O-])cc1	2.8µM*	0%	-10%	5µM*	-14
COc1ccc(-n2c(C)c([N+](=O)[O-])c3ccc(O)c(CN4CCCCC4)c32)cc1	1%	-1%	10µM*	-11%	10
COc1ccc(-c2cc3nc(-c4ccccc4)cc(N4CCC(O)CC4)n3n2)cc1	-22%	0%	16µM*	4%	-7
O=C(NC(=S)NNC(=O)c1ccccc1[N+](=O)[O-])c1ccccc1	3.2µM*	-1%	4%	4.5µM*	5
Cc1ccc(/C=N/NC(=O)c2ccoc2C)o1	23%	-1%	u	-12%	6
CCOC(=O)c1[nH]cnc1C(=O)Nc1ccc([N+](=O)[O-])cc1	-12%	0%	-2%	0%	-7
CC(=O)Nc1ccc(NC(=O)CSc2nccn2Cc2ccccc2)cc1	4%	0%	21µM*	18%	-9
CC(=O)c1ccc2noc(-c3cccc(C)c3)c2c1	-13%	0%	0%	8%	29
CC/C(Cc1ccccc1)=N\NC(=O)c1cc([N+](=O)[O-])cc([N+](=O)[O-])c1	-14%	0%	-8%	7.9µM*	6
CN(C)Cc1ccccc1-c1cc(N(C)Cc2ccco2)ncn1	-11%	x	x	7%	x
Cc1ccc(-c2cc(-c3cccc(F)c3)n[nH]2)c(O)c1	10µM*	0%	u	11µM*	0
O=C(Nc1ccc(Cc2ccncc2)cc1)C1CCC(N2C(=O)C3CC=CCC3C2=O)CC1 (centres undefined)	-11%	0%	u	3%	12
Cc1cccc(NC(=O)C(=O)NCCc2c[nH]c3ccccc23)c1C	-8%	0%	8%	15%	4
CCOC(=O)N1CCN(C(=O)c2c(-c3ccccc3Cl)noc2C)CC1	1%	0%	8%	17%	-8
c1cc2c(cc1CNc1ccc(N3CCOCC3)cc1)OCO2	x	0%	u	x	-18
O=C(Nc1ccc(NC(=O)c2ccccc2O)cc1)Nc1ccc(F)cc1F	-1%	3%	7%	3%	3
COc1cc(/C=C/C(=O)NC(C)(C)C)ccc1OCc1ccccc1	-3%	0%	-4%	u	4
Cc1ccc(-c2[nH]c3ccccc3c2C(C[N+](=O)[O-])c2ccco2)cc1 (centres undefined)	22µM*	-1%	u	3%	19
N#Cc1c(Cl)nc(N/N=C/c2ccccc2)c(Cl)c1Cl	5µM*	3%	8%	8.9µM*	u
O=C1CN(C(=O)CSc2nnnn2-c2ccc(Cl)cc2)c2ccccc2N1	-3%	0%	u	3.5µM*	-6
Clc1ccc(-c2cnc3n2CCCCC3)cc1	u	0%	u	5.6µM*	-7
CSc1ccc(CN(C)Cc2nc3cc(C(F)(F)F)ccc3c(=O)[nH]2)cc1	u	0%	-11%	13µM*	-16
Cc1cc(C)c2oc(C(=O)NC3CCS(=O)(=O)C3)cc(=O)c2c1 (centres undefined)	-3%	0%	12%	-16%	13
COc1ccc(NC(=O)CCNS(=O)(=O)c2ccc3c(c2)CC(C)N3C(C)=O)cc1 (centres undefined)	-5%	0%	-8%	9%	-92*
O=C(NC12CC3CC(CC(C3)C1)C2)c1cnccn1	-8%	0%	10%	-1%	11
